Screening results: PubChem BioAssay, The Scripps Research Institute Molecular Screening Center
GPR151 ag: human GPR151 activation; PathHunter beta-arrestin GPR151 cells, luminescence; AID 1508602; 1% of 650,000 active; Q8TDV0; activation, % at 11.2 µM; in the data active means activation above about 4.9%;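 further: 0% = median of compound wells and 100% = cells with positive control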
MITF inh: inhibitors of human MITF; AID 1259374; inhibition, % at 2.6 µM; 0.91% of 650,000 active; AlphaScreen MITF homodimerization, bead proximity signal; in the data active means inhibition above about 50%;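 further: 0% = vehicle wells with protein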
TEAD-YAP block: TEAD-YAP interaction inhibition | HEK-TIYL cells, TEAD-Gal4/YAP UAS-luciferase luminescence | 1.4% of 640,000 active | inhibition, % at 9.12 µM; in the data active means inhibition above about 32%;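 further: 0% = median of test compound wells and 100% = reference inhibitor wells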
FBW7 act: human FBW7 E3 ligase activation, primary screen; 0.13% of 650,000 active; Q969H0; normalized activity (activation), % at 26.1 µM; AlphaScreen FBW7–phospho-cyclin E peptide binding, activator screen; in the data active means normalized activity above about 1.9%;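 further: purified mutant Fbw7 with reduced substrate affinity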
* marks the source's active call; other numbers are inactive results. Sampled rows, rich in hits. Any-hit rate of the full collection: about 3.5%.

`COC(=O)c1[nH]c2c(c1C)C(=O)CC(c1ccc(F)cc1)C2` (stereo not drawn) gave GPR151 ag 1, MITF inh -1, TEAD-YAP block 40* and FBW7 act 0.
For CCOc1ccccc1OCC(=O)N/N=C(/C)c1ccc(Cl)cc1 the results were GPR151 ag 0, MITF inh 9, TEAD-YAP block 69* and FBW7 act 0.
Screening COc1ccc(C)cc1N(CC(=O)Nc1ccccc1F)S(C)(=O)=O returned GPR151 ag -1, MITF inh 2, TEAD-YAP block 8 and FBW7 act 0.
CCC(=O)NCCNc1nc2c(c(=O)n(C)c(=O)n2C)n1Cc1cc(C)ccc1C was read as GPR151 ag -1, MITF inh 16, TEAD-YAP block 10 and FBW7 act 0.
`Cc1cc(NCCN2CCOCC2)nc(N2CCC(N3CCOCC3)CC2)n1` gave GPR151 ag -1, MITF inh -4, TEAD-YAP block 1 and FBW7 act 0.
For O=C(Cc1ccc2c(c1)OCCCO2)c1ccc(O)cc1O the results were GPR151 ag 2, MITF inh 3, TEAD-YAP block 61* and FBW7 act 0.
Cc1cc(NCc2nc3ccccc3[nH]2)nc(-c2ccccc2)n1 was read as GPR151 ag 0, MITF inh -6, TEAD-YAP block 1 and FBW7 act 0.
For COc1ccc(C(C)=O)cc1CSc1nc2ccsc2c(=O)n1-c1ccc(F)cc1 the results were GPR151 ag 1, MITF inh -3, TEAD-YAP block 0 and FBW7 act 0.
`CCOC(=O)Cn1cc(/C=C2/C(=O)NC(=S)N(Cc3ccco3)C2=O)c2ccccc21` gave GPR151 ag -1, MITF inh 64*, TEAD-YAP block 2 and FBW7 act -1.
`CCCn1c2ccc(F)cc2c2nnc(NN)nc21` gave GPR151 ag 2, MITF inh 3, TEAD-YAP block -8 and FBW7 act 0.
`CCc1ccc(C2C(C(=O)O)c3ccccc3C(=O)N2C)cc1` (stereo not drawn) gave GPR151 ag 2, MITF inh 6, TEAD-YAP block 2 and FBW7 act 0.
Screening Cc1ccccc1-n1ncc2c(NCc3ccc(F)cc3)ncnc21 returned GPR151 ag 0, MITF inh 1, TEAD-YAP block -4 and FBW7 act 0.
`CC1=C(C(=O)OC(C)C)C(c2cccs2)C2=C(CC(c3ccccc3)CC2=O)N1` (stereo not drawn) gave GPR151 ag -2, MITF inh -23, TEAD-YAP block 42* and FBW7 act 0.
Screening O=C(Cc1ccc(F)cc1)Nc1cc(-n2ccnc2-c2ccccc2)ccn1 returned GPR151 ag -1, MITF inh -6, TEAD-YAP block 39* and FBW7 act 0.
For COc1cc(/C=C2\C(=O)N(C)C(=O)N(c3ccccc3)C2=O)cc(OC)c1O the results were GPR151 ag 0, MITF inh -14, TEAD-YAP block -4 and FBW7 act 0.
For O=C(/C=C/c1ccc(F)cc1)N1CCN(Cc2ccccc2)CC1 the results were GPR151 ag 0, MITF inh -7, TEAD-YAP block -26 and FBW7 act 0.
Screening CC(=O)Nc1cc(NC(C)=O)cc(C(=O)Nc2nc3c(s2)CCCC3)c1 returned GPR151 ag 1, MITF inh 6, TEAD-YAP block 52* and FBW7 act 0.
`CCN(CC)S(=O)(=O)c1cc([N+](=O)[O-])ccc1N/N=C/c1sccc1C` gave GPR151 ag 1, MITF inh -2, TEAD-YAP block 12 and FBW7 act 0.
`CCn1c(C)nc2cc(-c3nc4n(n3)Cc3ccccc3-4)ccc21` gave GPR151 ag -12, MITF inh -12, TEAD-YAP block 103* and FBW7 act 0.
For Cc1ccc(-n2nc3c(c2NC(=O)c2c(F)cccc2F)CS(=O)(=O)C3)cc1 the results were GPR151 ag -1, MITF inh 11, TEAD-YAP block 3 and FBW7 act 1.
For N#CCCn1cc(CNCc2ccccc2)c(-c2ccc(F)cc2)n1 the results were GPR151 ag 0, MITF inh 8, TEAD-YAP block 4 and FBW7 act 0.
`O=C(/C=C/c1ccc(Cl)cc1Cl)Nc1ccccc1F` gave GPR151 ag -1, MITF inh 4, TEAD-YAP block 47* and FBW7 act 0.
For CC(Nc1c(-c2ccccc2)c(=O)c1=O)c1ccccc1 (stereo not drawn) the results were GPR151 ag -2, MITF inh 0, TEAD-YAP block 40* and FBW7 act 0.
